Screening data deposited in PubChem by Sanford-Burnham Center for Chemical Genomics.
Only some compounds are listed: those with a hit (about 6.3% of all), similar ones and a draw of the others.
Mdm2 MdmX PPI = disrupts the human Mdm2-MdmX interaction. O15151+Q00987. inhibition, % at 8 µM. 330,000 compounds, 3% hits. SaOS-2 split-luciferase Mdm2/MdmX complementation, luminescence;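 active = inhibition of at least 50% at 8 µM in the primary screen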
MPTP inh = inhibitors of mitochondrial permeability transition pore. isolated mouse mitochondria, Ca2+ swelling absorbance, 30 min. inhibition, % at 10 µM. 360,000 compounds, 1.4% hits;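 active = inhibition of 50% or more, scaled per plate between neutral and stimulator controls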
TIM10 inh = TIM10 yeast growth inhibition; S. cerevisiae TIM10 strain growth, BacTiter-Glo luminescence, 24 h; inhibition, % at 10 µM; 330,000 compounds, 1.4% hits; AID 463195;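 active = inhibition of 40% or more at the single tested concentration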;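 note: wild-type TIM10 isogenic control strain grown at permissive 25 °C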
tim23-1 inh = growth inhibitors of tim23-1 mutant yeast; S. cerevisiae tim23-1 growth, BacTiter-Glo luminescence, 24 h; inhibition, % at 20 µM; 330,000 compounds, 1.3% hits;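 active = growth inhibition of the mutant yeast at or above 50%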;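 note: temperature-sensitive mutant grown at 25 °C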
tim10-1 inh = tim10-1 yeast growth inhibition; S. cerevisiae tim10-1 ts strain growth, BacTiter-Glo, 24 h; inhibition, % at 20 µM; 330,000 compounds, 2.2% hits;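 active = inhibition of at least 40%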;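 note: mutant grown at 25 °C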
tim10-1 confirm = confirmation of tim10-1 mutant yeast growth inhibitors; shares compounds with tim10-1 inh; S. cerevisiae tim10-1 ts strain growth, BacTiter-Glo, 24 h; inhibition, % at 20 µM; 7,400 compounds, 56% hits; AID 463213;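 active = inhibition of yeast growth at or above a set limit in either of two repeat tests at 20 µM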;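 note: tim10-1 mutant grown at permissive 25 °C to find synthetic lethal compounds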
Of the large screens only hits and unclear results are named; the others gave an inactive call (follow-up assays come after a bar, where shown).

COc1ccc(OC)c(C(C)NC(=S)NC2CCCCC2)c1 (stereo unspecified)	tim10-1 inh 42 | tim10-1 confirm inactive
O=[N+]([O-])c1ccc(C2CC(c3ccccc3)=Nc3ccccc3S2)cc1 (stereo unspecified)	tim10-1 inh 43 | tim10-1 confirm inactive
COc1ccccc1C(CC(=O)Nc1ccccc1C)c1ccc(OC(C)C)cc1 (stereo unspecified)	none
OCCCCC#Cc1c(-c2ccsc2)sc2ccccc12	none
CCN(CC)c1ccc(-c2nnc(SCC(=O)Nc3ccccc3C#N)n2-c2ccccc2)cc1	tim10-1 inh 42 | tim10-1 confirm inactive
Cn1c(=O)c2cc(NC(=O)CCc3ccccc3)ccc2n1-c1ccccc1F	none (no result: Mdm2 MdmX PPI, TIM10 inh, tim23-1 inh, tim10-1 inh)
Cn1c(N2CCOCC2)nc(-c2ccccc2)c1-c1ccccc1	tim10-1 inh 46 | tim10-1 confirm 39
CCOc1ccc(C(=O)C(CN2CCOCC2)c2ccccc2)cc1 (stereo unspecified)	none (no result: Mdm2 MdmX PPI, TIM10 inh, tim23-1 inh, tim10-1 inh)
CCOc1ccc(-c2noc(-c3csc([C@@H]4C[C@H](O)[C@@H](CO)O4)n3)n2)cc1	none (no result: Mdm2 MdmX PPI, TIM10 inh, tim23-1 inh, tim10-1 inh)
Cc1[nH][nH]c(=O)c1C(c1ccc(-c2ccccc2C(=O)O)o1)c1c(C)[nH][nH]c1=O	none (no result: Mdm2 MdmX PPI, TIM10 inh, tim23-1 inh, tim10-1 inh)
CCOC(=O)c1c(C)[nH]c(C(=O)COC(=O)CCNS(=O)(=O)c2ccc(NC(C)=O)cc2)c1C	none
CC/C(=N\NC(=S)Nc1cc(C)ccc1C)c1ccc(OC(F)F)cc1	tim10-1 inh 58 | tim10-1 confirm 36
COc1cc(C(=O)N2CCN(Cc3ccccc3C(F)(F)F)CC2)cc(OC)c1OC	tim10-1 inh 42.6 | tim10-1 confirm inactive
CCOc1ccc2nc(N3CCOCC3)nc(C)c2c1	none
Cc1ccc(/C=C2\SC(=S)N(CCCC(=O)Nc3ccccc3C(=O)O)C2=O)cc1	none
C[C@H](NC(=O)[C@@H]1CCCN1C(=O)[C@@H]1CCCN1C(=O)OC(C)(C)C)c1ccccc1	none (no result: Mdm2 MdmX PPI, TIM10 inh, tim23-1 inh, tim10-1 inh)
O=C(C1COc2ccccc2O1)N1CCN(c2nc3c(F)cc(F)cc3s2)CC1 (stereo unspecified)	tim10-1 inh 40 | tim10-1 confirm inactive
Cc1cccc(C(=O)N2CCC(C)(C(=O)NS(=O)(=O)C3CC3)C2)c1C (stereo unspecified)	none (no result: Mdm2 MdmX PPI, TIM10 inh, tim23-1 inh, tim10-1 inh)
O=C(Nc1nc2ccccc2[nH]1)C1CCCO1 (stereo unspecified)	none
O=C1N/C(=C/c2ccc(N3CCOCC3)o2)C(=O)N1c1cccc(Cl)c1	tim10-1 inh 43 | tim10-1 confirm 36
O=C(c1ccc2c(c1)OCO2)N1CCC2(CC1)Oc1ccc(F)cc1C(=O)C21CC(c2cccnc2)=NO1 (stereo unspecified)	none
Fc1ccc(NC(=S)NC2CCN(Cc3ccccc3)CC2)cc1	none
COc1cc(-c2cc(NC=O)c3ncc(-c4ccc(C(C)=O)cc4)n3c2)ccc1O	none (no result: Mdm2 MdmX PPI, TIM10 inh, tim23-1 inh, tim10-1 inh)
Cc1nnc(SC2CC(=O)N(c3ccccc3)C2=O)s1 (stereo unspecified)	tim10-1 inh 47 | tim10-1 confirm 38
O=C(COc1ncnc2ccc(Br)cc12)Nc1ccc(N2CCOCC2)cc1	none
COc1ccc2nc3n(c(=O)c2c1)-c1ccccc1C(=O)NC3Cc1ccccc1 (stereo unspecified)	none (no result: MPTP inh)
C=CCn1c(CCn2c3ccccc3c3ccccc32)n[nH]c1=S	tim10-1 inh 43.4 | tim10-1 confirm 36.5
Nc1nc2c(ncn2[C@@H]2O[C@H](CNCc3ccccc3)[C@@H](O)[C@H]2O)c(=O)[nH]1	none (no result: Mdm2 MdmX PPI, TIM10 inh, tim23-1 inh, tim10-1 inh)
CCc1ccc(C(=O)COC(=O)CNC(=O)COc2ccccc2)cc1	tim10-1 inh 42 | tim10-1 confirm inactive
CS(=O)(=O)Nc1ccc2c(c1)[C@@H]1C[C@@H](CC(=O)NCc3cccnc3)O[C@H](CO)[C@@H]1O2	none (no result: Mdm2 MdmX PPI, TIM10 inh, tim23-1 inh, tim10-1 inh)
CCCCOc1cccc(C(=O)NC(=S)Nc2cccnc2)c1	tim10-1 inh 43.3 | tim10-1 confirm inactive
Nc1cc(OC(=O)c2ccco2)nn1S(=O)(=O)c1ccc(F)cc1	none
CC(Oc1cccc2ccccc12)C(=O)N/N=C/c1cccnc1 (stereo unspecified)	tim10-1 inh 44 | tim10-1 confirm inactive
CN(C)CCN(C(=O)c1ccc(S(=O)(=O)N2CCCC2)cc1)c1nc2ccc(Br)cc2s1	none
COc1ccc2c(c1)c(C(=O)O)c(C)n2-c1ccccc1	none
O=[N+]([O-])c1ccc(N2CCCCCC2)c(S(=O)(=O)N2CCCCC2)c1	tim10-1 inh 47.8 | tim10-1 confirm inactive
COC(=O)c1c(NC(NC(=O)C(C)C)C(Cl)(Cl)Cl)sc2c1CCC2 (stereo unspecified)	tim10-1 inh 44 | tim10-1 confirm inactive
Cc1cc(NC(=O)c2oc3ccccc3c2C)ccc1-n1cnnn1	tim10-1 inh 42 | tim10-1 confirm inactive
